Data published in PubChem BioAssay (NCATS).
Values without a mark were called inactive. Records with an inconclusive call do not appear. Where a call stands in place of a potency, no number is given. Active and inactive are the calls of the source. Unless noted, calls come from the whole dose curve; as a rule, active = well fitted curve in the direction sought with a large enough effect; inconclusive = small, poorly fitted or top-dose-only effect, or another doubt; inactive = no such curve, though single readings can be large; an effect the other way counts as inactive or inconclusive.

Experiments:
[1] = molecular target: Cytochrome P450 3A4 (Homo sapiens) (UniProt P08684); test: qHTS Assay for Inhibitors and Substrates of Cytochrome P450 3A4 (AID 884); note: potency is the fitted concentration of half-maximal effect; nearly all actives have a fitted effect of over 50% in size
Sequence of Cytochrome P450 3A4 (Homo sapiens) (P08684 whole entry, looked up): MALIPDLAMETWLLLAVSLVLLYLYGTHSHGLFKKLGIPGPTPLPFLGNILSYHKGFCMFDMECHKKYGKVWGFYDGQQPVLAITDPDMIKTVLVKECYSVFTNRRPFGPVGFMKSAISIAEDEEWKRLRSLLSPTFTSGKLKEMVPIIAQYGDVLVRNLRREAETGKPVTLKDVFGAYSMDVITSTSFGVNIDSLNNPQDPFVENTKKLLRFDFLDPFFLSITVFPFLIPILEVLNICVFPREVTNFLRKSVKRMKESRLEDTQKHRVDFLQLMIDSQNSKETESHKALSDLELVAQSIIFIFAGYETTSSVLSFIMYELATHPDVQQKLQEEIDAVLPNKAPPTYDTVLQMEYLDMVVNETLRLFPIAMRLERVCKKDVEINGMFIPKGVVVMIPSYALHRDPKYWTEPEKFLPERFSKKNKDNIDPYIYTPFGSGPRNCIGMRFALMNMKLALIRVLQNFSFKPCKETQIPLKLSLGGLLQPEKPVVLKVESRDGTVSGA
In short: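 Luminescent readout of luciferin produced by CYP3A4 (20 nM) dealkylation of Luciferin-PPXE, 25 uM (its KM). NADPH-driven reaction ran 60 min at RT after 10 min compound preincubation; data scaled to 57 uM ketoconazole as 100% inhibition.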

[2] = molecular target: Cytochrome P450 3A4 (Homo sapiens) (UniProt P08684); test: qHTS Assay for Activators of Cytochrome P450 3A4 (AID 885); note: nearly all actives have a fitted effect of over 65% in size
In short: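 Human CYP3A4 dealkylates Luciferin-PPXE to luciferin, which luciferase detection converts to light. Substrate was at its KM (25uM), buffer 200mM KPO4, reaction 60 min at RT.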

[3] = molecular target: Rap guanine nucleotide exchange factor 3 (Homo sapiens) (UniProt O95398); test: Confirmatory qHTS for antagonist of cAMP-regulated guanine nucleotide exchange factor 3 (EPAC1) (AID 1645880); settings: EPAC1 Rap1B-BODIPY-GDP exchange, fluorescence; activity, negative = inhibition: at 115 µM (top of the series); note: nearly all actives have a fitted effect of over 55% in size; note: potency is the fitted concentration of half-maximal effect
Sequence of Rap guanine nucleotide exchange factor 3 (Homo sapiens) (O95398 whole entry, looked up): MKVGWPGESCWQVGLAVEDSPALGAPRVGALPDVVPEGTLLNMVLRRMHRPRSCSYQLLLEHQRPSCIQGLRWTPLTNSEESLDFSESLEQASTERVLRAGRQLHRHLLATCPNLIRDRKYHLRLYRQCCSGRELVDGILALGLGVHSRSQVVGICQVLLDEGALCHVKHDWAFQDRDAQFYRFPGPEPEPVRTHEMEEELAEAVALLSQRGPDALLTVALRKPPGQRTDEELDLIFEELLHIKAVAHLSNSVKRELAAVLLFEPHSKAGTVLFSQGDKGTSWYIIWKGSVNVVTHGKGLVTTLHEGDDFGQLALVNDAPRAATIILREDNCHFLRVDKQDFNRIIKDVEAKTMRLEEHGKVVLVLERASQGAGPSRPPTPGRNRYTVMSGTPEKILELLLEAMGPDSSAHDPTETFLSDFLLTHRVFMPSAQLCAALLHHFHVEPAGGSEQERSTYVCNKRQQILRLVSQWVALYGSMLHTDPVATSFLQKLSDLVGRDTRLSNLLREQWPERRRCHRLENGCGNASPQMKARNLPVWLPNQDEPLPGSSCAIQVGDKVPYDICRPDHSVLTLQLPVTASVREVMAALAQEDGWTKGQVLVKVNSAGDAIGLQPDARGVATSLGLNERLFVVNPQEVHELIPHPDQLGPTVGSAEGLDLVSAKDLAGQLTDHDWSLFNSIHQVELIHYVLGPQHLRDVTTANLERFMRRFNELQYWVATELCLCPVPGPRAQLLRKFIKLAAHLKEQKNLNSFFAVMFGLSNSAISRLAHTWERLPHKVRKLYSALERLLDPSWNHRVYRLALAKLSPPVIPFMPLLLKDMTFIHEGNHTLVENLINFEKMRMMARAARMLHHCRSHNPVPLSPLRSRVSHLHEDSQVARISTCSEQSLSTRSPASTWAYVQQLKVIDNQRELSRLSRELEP
In short: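 Released BODIPY-GDP fluoresces less than Rap1-bound BODIPY-GDP; the signal is followed at 480/540 nm at 5-min intervals over 30 min, after 5 min at room temperature. Reactions contain 100 nM EPAC1, 250 nM RAP1B-BODIPY-GDP and 50 uM GDP; results are normalized to ATA and DMSO.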

[4] = molecular target: Rap guanine nucleotide exchange factor 4 (Homo sapiens) (UniProt Q8WZA2); test: Confirmatory qHTS for antagonist of cAMP-regulated guanine nucleotide exchange factor 4 (EPAC2) (AID 1645885); note: nearly all actives have a fitted effect of over 25% in size; note: potency is the fitted concentration of half-maximal effect
Sequence of Rap guanine nucleotide exchange factor 4 (Homo sapiens) (Q8WZA2 whole entry, looked up): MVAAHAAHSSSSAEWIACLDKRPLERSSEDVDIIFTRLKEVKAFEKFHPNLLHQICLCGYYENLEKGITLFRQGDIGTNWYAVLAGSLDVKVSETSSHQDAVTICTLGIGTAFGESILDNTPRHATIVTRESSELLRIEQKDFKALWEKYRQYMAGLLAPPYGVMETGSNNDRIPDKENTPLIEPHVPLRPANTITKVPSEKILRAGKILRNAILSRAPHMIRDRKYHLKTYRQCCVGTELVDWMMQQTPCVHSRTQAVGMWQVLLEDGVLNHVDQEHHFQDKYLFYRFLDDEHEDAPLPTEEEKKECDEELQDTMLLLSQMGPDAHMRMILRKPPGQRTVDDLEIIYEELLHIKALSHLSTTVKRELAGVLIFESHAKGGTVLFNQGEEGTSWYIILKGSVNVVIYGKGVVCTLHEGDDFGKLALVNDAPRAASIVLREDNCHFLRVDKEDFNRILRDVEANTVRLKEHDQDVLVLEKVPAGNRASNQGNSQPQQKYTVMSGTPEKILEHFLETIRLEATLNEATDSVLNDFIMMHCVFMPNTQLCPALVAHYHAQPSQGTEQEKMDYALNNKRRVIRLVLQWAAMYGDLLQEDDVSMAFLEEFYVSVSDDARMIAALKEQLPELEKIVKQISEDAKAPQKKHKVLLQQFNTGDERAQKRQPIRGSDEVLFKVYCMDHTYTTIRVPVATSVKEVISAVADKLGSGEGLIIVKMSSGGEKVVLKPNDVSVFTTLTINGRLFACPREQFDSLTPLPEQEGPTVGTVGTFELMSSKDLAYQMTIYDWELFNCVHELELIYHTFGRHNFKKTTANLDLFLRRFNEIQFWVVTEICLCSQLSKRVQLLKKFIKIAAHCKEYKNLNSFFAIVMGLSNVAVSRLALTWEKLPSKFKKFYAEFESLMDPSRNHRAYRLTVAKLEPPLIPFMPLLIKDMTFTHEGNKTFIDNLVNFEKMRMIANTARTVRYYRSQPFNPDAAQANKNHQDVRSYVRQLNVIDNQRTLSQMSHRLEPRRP

[5] = molecular target: Rap guanine nucleotide exchange factor 3 (Homo sapiens) (UniProt O95398); test: Counterscreen qHTS for antagonist of cAMP-regulated guanine nucleotide exchange factor 3 (EPAC1) (AID 1645888)
In short: (§1)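 Rap1B–BODIPY-GDP (250 nM) with 50 uM GDP; compounds pin-transferred to 9.74 nM–152 uM final (activator) or from 7.32 nM upwards (inhibitor). Fluorescence Ex/Em 480/540 nm read at 5 and 30 min, then after adding cAMP or buffer, at room temperature.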

[6] = molecular target: Rap guanine nucleotide exchange factor 3 (Homo sapiens) (UniProt O95398); test: Confirmatory qHTS for agonist of cAMP-regulated guanine nucleotide exchange factor 3 (EPAC1) (AID 1645881);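 note: EPAC1 catalysed release of BODIPY-GDP from Rap1B seen as fluorescence loss; nearly all actives have a fitted effect of over 75% in size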
[7] = molecular target: Rap guanine nucleotide exchange factor 4 (Homo sapiens) (UniProt Q8WZA2); test: Confirmatory qHTS for agonist of cAMP-regulated guanine nucleotide exchange factor 4 (EPAC2) (AID 1645884);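 note: nucleotide exchange releases bodipy-GDP from Rap1 and this lowers its fluorescence; nearly all actives have a fitted effect of over 65% in size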
[8] = molecular target: Tyrosyl-DNA phosphodiesterase 1 (Homo sapiens) (UniProt Q9NUW8); test: Confirmation Assay for Inhibitors of Tyrosyl-DNA Phosphodiesterase (TDP1) (AID 489007); settings: recombinant human TDP1 enzymatic activity, dose-response; note: potency is the fitted concentration of half-maximal effect; nearly all actives have a fitted effect of over 40% in size
Sequence of Tyrosyl-DNA phosphodiesterase 1 (Homo sapiens) (Q9NUW8 whole entry, looked up): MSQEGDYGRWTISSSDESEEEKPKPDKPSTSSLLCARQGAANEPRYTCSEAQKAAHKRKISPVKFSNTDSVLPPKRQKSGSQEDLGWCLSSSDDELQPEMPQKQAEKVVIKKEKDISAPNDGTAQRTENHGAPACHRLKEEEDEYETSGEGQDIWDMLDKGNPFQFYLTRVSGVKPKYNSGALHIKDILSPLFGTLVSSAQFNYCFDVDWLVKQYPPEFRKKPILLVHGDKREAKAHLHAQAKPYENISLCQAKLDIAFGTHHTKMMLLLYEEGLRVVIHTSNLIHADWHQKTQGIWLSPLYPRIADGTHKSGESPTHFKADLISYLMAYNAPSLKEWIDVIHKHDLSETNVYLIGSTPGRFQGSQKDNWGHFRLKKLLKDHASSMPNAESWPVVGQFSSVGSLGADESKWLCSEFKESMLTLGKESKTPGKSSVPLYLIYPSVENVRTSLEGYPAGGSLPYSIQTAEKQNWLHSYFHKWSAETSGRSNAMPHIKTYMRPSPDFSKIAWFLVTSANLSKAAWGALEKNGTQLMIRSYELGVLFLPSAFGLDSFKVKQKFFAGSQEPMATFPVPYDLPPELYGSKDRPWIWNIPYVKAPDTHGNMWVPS
In short: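 AlphaScreen assay of tyrosine-FITC cleavage from a biotinylated DNA substrate (15 nM) by E. coli-expressed human Tdp1 (1 nM). Sequence: compound preincubation 15 min, reaction 5 min, bead detection 10 min, all at room temperature. No-enzyme wells give maximum signal.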

[9] = molecular target: Rap guanine nucleotide exchange factor 3 (Homo sapiens) (UniProt O95398); test: Counterscreen qHTS for agonist of cAMP-regulated guanine nucleotide exchange factor 3 (EPAC1) (AID 1645889); note: nearly all actives have a fitted effect of over 40% in size; note: potency is the fitted concentration of half-maximal effect
In short: as §1

[10] = AP1 Signaling Pathway (AID 357; active = well fitted curve in either direction with a large enough effect, not every such curve was filed as active;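 note: ME-180 reporter cells stimulated with EGF at its EC50 level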); settings: ME-180 (cervical carcinoma) AP-1-bla reporter, EGF-induced, beta-lactamase ratio, 5 h; at 7.69 µM (top of the series) unless noted
In short: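 In this screen, ME-180 cells in Opti-MEM with 0.5% dialyzed FBS received EC50 EGF and compound titrations for 5 h. AP-1 reporter beta-lactamase was detected via CCF4 ratio, giving AC50 for positive and negative modulators.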

[11] = Stat Signaling Pathway (AID 446; active = well fitted curve in either direction with a large enough effect, not every such curve was filed as active;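 note: ME-180 cervical cancer cells given 40 pM IL-6 alongside compound; SIE-controlled beta-lactamase reporter measured as 460/530 nm FRET emission ratio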)
In short: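 Normalization used AC90 stimulation (300 pM IL-6) and AC90 inhibition (125 nM pan-JAK inhibitor at 40 pM IL-6). The underlying signal is SIE-driven beta-lactamase in ME-180 cells after 5 h IL-6 exposure with compound.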

Question: For `Cn1c(N)c(C(=O)COC(=O)c2cc(-c3ccco3)nc3ccccc23)c(=O)n(C)c1=O`, which Potency [1] is on record?
Answer: 25.1 µM (active)

Question: And the outcome [2]?
Answer: inactive

Question: What about the Potency [3] of the same compound?
Answer: 47.8 µM (active)

Question: What about the Potency [4] of the same compound?
Answer: inactive

Question: What about the Potency [5] of the same compound?
Answer: inactive

Question: With `O=C(CCN1C(=O)/C(=C/c2ccc3c(c2)OCO3)SC1=S)Nc1ccc(C(=O)O)cc1` as the compound, how does the Potency [6] read?
Answer: inactive

Question: And the Potency [7]?
Answer: inactive

Question: With `Cc1ccc(Nc2nc3nonc3[nH]c2=O)cc1Cl` as the compound, how does the Potency [6] read?
Answer: inactive

Question: What about the Potency [7] of the same compound?
Answer: inactive

Question: With `Cc1ccc(-c2cc(C(=O)Nc3ccncc3)c3ccccc3n2)cc1` as the compound, how does the Potency [6] read?
Answer: inactive

Question: And the Potency [7]?
Answer: inactive

Question: Which Potency [6] does the source give for `Cn1cc([C@]2(O)C(=O)Nc3ccc(Br)cc32)c2ccccc21` here?
Answer: inactive

Question: What about the Potency [7] of the same compound?
Answer: inactive

Question: Which results are given for `CCCCC[C@H](C)N1C[C@@H](COCc2ccccc2)Oc2cc(N3CCC[C@H]3C(N)=O)ccc2S1(=O)=O`?
Answer: Potency [6]: inactive; Potency [7]: inactive

Question: With `Cc1ccc2sc(N(CCCN(C)C)C(=O)c3nc4ccccc4s3)nc2c1C` as the compound, how does the Potency [6] read?
Answer: inactive

Question: With `COc1cc(S(=O)(=O)NC2CCCCC2C)ccc1Cl` (stereo unspecified) as the compound, how does the Potency [6] read?
Answer: inactive

Question: What about the Potency [7] of the same compound?
Answer: inactive

Question: And the Potency [4]?
Answer: inactive

Question: Which results are given for `c1ccc(-c2onc(-c3ccco3)c2-c2ccc3[nH]ccc3c2)cc1`?
Answer: Potency [6]: inactive; Potency [7]: inactive

Question: Which Potency [6] does the source give for `CCC(=O)N(CCC(c1ccco1)C(C)C)Cc1ccccc1` (stereo unspecified) here?
Answer: inactive

Question: Which Potency [6] does the source give for `CN(c1ccccc1)c1nc(N)c([N+](=O)[O-])c(N2CCCCC2)n1` here?
Answer: inactive

Question: What about the Potency [7] of the same compound?
Answer: inactive

Question: Which results are given for `CCc1ccc(-c2cc(C)no2)cc1S(=O)(=O)N1CCC(C)CC1`?
Answer: Potency [6]: inactive; Potency [7]: inactive

Question: For `CCOC(=O)c1c(CC(C)C)csc1NC(C)=O`, which Potency [6] is on record?
Answer: inactive

Question: With `O=C1NC[C@@H](Cc2cccc3ccccc23)N(CCc2cc(C(F)(F)F)cc(C(F)(F)F)c2)C1=O` as the compound, how does the Potency [6] read?
Answer: inactive

Question: And the Potency [7]?
Answer: inactive

Question: And the Potency [4]?
Answer: inactive

Question: Which results are given for `O=C1NC[C@H](Cc2ccccc2)N(C[C@@H]2CCCN2C[C@H](Cc2ccc(O)cc2)N2C[C@H](Cc3ccc(O)cc3)N(CC3CCCCC3)C(=O)C2=O)C1=O`?
Answer: Potency [6]: inactive; activation [7]: 15.7% [at 17.1 µM, percent relative to cAMP agonist control]; Potency [4]: inactive

Question: What does the source list for `CC1CC(C)CN(C(=S)SCc2nc(N)nc(Nc3ccccc3)n2)C1` (stereo unspecified)?
Answer: Potency [6]: inactive; Potency [7]: inactive

Question: What does the source list for `O=C(O)c1ccc(COc2ccccc2/C=C2/NC(=O)N(c3cccc(Cl)c3)C2=O)cc1`?
Answer: Potency [8]: 10 µM (active); Potency [3]: 37.9 µM (active); Potency [5]: inactive

Question: With `CC(C)C[C@@H](COc1ccccc1)N1CCN(CCc2ccccc2)CCC1=O` as the compound, how does the Potency [6] read?
Answer: inactive

Question: And the Potency [7]?
Answer: inactive

Question: What does the source list for `C[n+]1ccc(/C=C/c2c[nH]c3ccccc23)cc1`?
Answer: Potency [3]: inactive; Potency [5]: inactive; Potency [9]: 35.5 µM (active)

Question: Which Potency [3] does the source give for `COc1cc2c3nnc(-c4ccc(F)cc4)c-3cn(Cc3cccc(C)c3)c2cc1OC` here?
Answer: inactive

Question: What about the Potency [5] of the same compound?
Answer: inactive

Question: What about the Potency [9] of the same compound?
Answer: inactive

Question: For `CCOc1cc(S(=O)(=O)Nc2ccccc2CC)ccc1Cl`, which Potency [6] is on record?
Answer: inactive

Question: And the activation [7]?
Answer: 8.65% [at 17.1 µM, percent relative to cAMP agonist control]

Question: What does the source list for `COc1ccc(S(=O)(=O)N2CCCCC2)cc1NC(=O)c1c(F)cccc1Cl`?
Answer: Potency [6]: inactive; Potency [7]: inactive; Potency [4]: inactive

Question: With `Cn1c(SCC(=O)c2ccc3c(c2)Cc2ccccc2-3)nnc1-c1ccccc1` as the compound, how does the Potency [6] read?
Answer: inactive

Question: And the activation [7]?
Answer: 0% [at 17.1 µM, percent relative to cAMP agonist control]

Question: What about the Potency [4] of the same compound?
Answer: inactive

Question: Which results are given for `O=C1C(O)=C(O)C(=O)c2ccccc21`?
Answer: Potency [6]: inactive; Potency [7]: inactive

Question: Which results are given for `COc1cc(C2NC(=O)c3c(sc4c3CCN(C)C4)N2)cc(Br)c1OC(=O)c1ccc(C)cc1` (stereo unspecified)?
Answer: Potency [6]: inactive; Potency [7]: inactive; outcome [4]: inactive [at 12.7 µM]

Question: For `CC[N+](C)(C)c1ccc(/C=C/c2ccnc3ccccc23)cc1`, which Potency [6] is on record?
Answer: inactive

Question: And the Potency [7]?
Answer: inactive

Question: For `FC(F)(F)c1ccc(CSc2nccn2-c2ccccc2)cc1`, which Potency [6] is on record?
Answer: inactive

Question: For `CCc1cc(-c2n[nH]c(C)c2-c2ccccc2Cl)c(O)cc1OC`, which Potency [6] is on record?
Answer: inactive

Question: What about the Potency [7] of the same compound?
Answer: inactive

Question: What about the Potency [4] of the same compound?
Answer: inactive

Question: For `CN1CC=C2C(C#N)=C(N)C(C#N)(C#N)[C@H](c3cccc(Cl)c3)C2C1` (stereo partly specified), which activity change, negative = inhibition [10] is on record?
Answer: -16.2% [at 17.2 µM]

Question: What about the outcome [11] of the same compound?
Answer: inactive

Question: What about the Potency [3] of the same compound?
Answer: inactive

Question: What about the Potency [5] of the same compound?
Answer: inactive

Question: What does the source list for `CCOc1cc(/C=N/Nc2ccc(C(=O)O)cc2)ccc1OC(=O)c1ccccc1C`?
Answer: Potency [6]: inactive; Potency [7]: inactive

Question: For `CCCCNC(=O)C[C@@H]1C[C@@]2(C(=O)OC)CCCCC=C2N(Cc2cccc3ccccc23)C1=O`, which Potency [6] is on record?
Answer: inactive

Question: What about the Potency [7] of the same compound?
Answer: inactive

Question: For `c1ccc(-c2onc(-c3ccco3)c2-c2ccc3c(c2)OCO3)cc1`, which Potency [6] is on record?
Answer: inactive

Question: And the Potency [7]?
Answer: inactive

Question: For `Cc1ccccc1NS(=O)(=O)c1ccc2c3c(cccc13)C(=O)N2C`, which Potency [6] is on record?
Answer: inactive

Question: And the Potency [7]?
Answer: inactive

Question: With `CCN(CC)c1ccccc1/C=C/[n+]1ccc(CCCCI)c2ccccc21` as the compound, how does the Potency [6] read?
Answer: inactive

Question: What about the Potency [7] of the same compound?
Answer: inactive

Question: What about the Potency [4] of the same compound?
Answer: 49.4 µM (active)

Question: With `CC1CCN(C2(O)C(=O)Nc3ccc(Br)cc32)CC1` (stereo unspecified) as the compound, how does the Potency [3] read?
Answer: inactive

Question: What about the Potency [9] of the same compound?
Answer: inactive

Question: Which results are given for `O=C(Nc1cccc(NC(=O)c2cccs2)c1)c1ccc(Br)o1`?
Answer: Potency [6]: inactive; Potency [7]: inactive; Potency [4]: inactive

Question: For `c1ccc(C(c2cccs2)c2c[nH]c3ccccc23)cc1` (stereo unspecified), which Potency [6] is on record?
Answer: inactive

Question: With `Cc1onc(-c2ccccc2Cl)c1C(=O)OCc1cnc(Cl)s1` as the compound, how does the Potency [6] read?
Answer: inactive

Question: With `N#CC(c1ccccc1)C(CC(=NO)c1ccccc1)c1ccccc1` (stereo unspecified) as the compound, how does the Potency [6] read?
Answer: inactive

Question: What about the Potency [7] of the same compound?
Answer: inactive

Question: For `CCOc1ccc(S(=O)(=O)Nc2cc(SCC(=O)O)c(O)c3ccccc23)cc1`, which Potency [3] is on record?
Answer: 67.5 µM (active)

Question: What about the Potency [5] of the same compound?
Answer: inactive

Question: And the Potency [9]?
Answer: 56.2 µM (active)

Question: Which Potency [6] does the source give for `COc1ccc(OCCC(=O)OCC(=O)Nc2ccc(S(=O)(=O)N3CCOCC3)cc2)cc1` here?
Answer: inactive

Question: And the activation [7]?
Answer: 0% [at 17.1 µM, percent relative to cAMP agonist control]

Question: What about the Potency [4] of the same compound?
Answer: inactive

Question: Which results are given for `NC(=O)c1c(NC(=O)CSc2nnc(-c3ccco3)n2N)sc2c1CCCC2`?
Answer: Potency [6]: inactive; Potency [7]: inactive; Potency [4]: inactive

Question: What does the source list for `Cc1ccc(N=C2NC(=O)/C(=C/C=C/c3ccco3)S2)cc1`?
Answer: Potency [6]: inactive; Potency [7]: inactive; Potency [4]: inactive
